Source: the supplement of paper PMC6555819

Assays:
Assay in all cases: PBM binding z-score (relative to random genomic background probes); higher = stronger binding; sequences stand for … in GC…GCGATTGACAGCGTAGAATGAAGG
[1] = system: PPARg:RXRa DBDmut IVT, anti-RXR (DBD mutation: RXRa K156A/R161A, NR concentration 270 nM, RXRa partner concentration 90 nM)
How it was run: (§1)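 Ligand-free nuclear receptor dimers were applied to custom Agilent 4×180K protein-binding microarrays whose double-stranded probes carried direct-repeat seeds, single-nucleotide variants, half-site ablations and random human genomic background sequences in 34-nt variable regions. Incubation lasted 1 h. Binding z-scores were computed against the random background probes from regression-normalized fluorescence.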

[2] = system: PPARg:RXRa IVT, anti-PPARg (NR concentration 270 nM, RXRa partner concentration 90 nM)
How it was run: as §1

[3] = system: PPARg DBDmut:RXRa IVT, anti-PPARg (DBD mutation: PPARg1 K132A/R137A, NR concentration 270 nM, RXRa partner concentration 90 nM)
How it was run: as §1

[4] = system: PPARg DBDmut IVT, anti-PPARg (DBD mutation: PPARg1 K132A/R137A, NR concentration 270 nM)
How it was run: as §1

[5] = system: PPARg homodimer (NR concentration 180 nM)
How it was run: as §1

[6] = system: PXR:RXRa (NR concentration 270 nM, RXRa partner concentration 90 nM)
How it was run: as §1

[7] = system: PXR homodimer (NR concentration 270 nM)
How it was run: as §1

[8] = system: RARa:RXR (NR concentration 270 nM, RXRa partner concentration 90 nM)
How it was run: as §1

[9] = system: RARa homodimer (NR concentration 270 nM)
How it was run: as §1

[10] = system: RARb:RXRa (NR concentration 270 nM, RXRa partner concentration 90 nM)
How it was run: as §1

Sequence	PBM binding z-score [1]	PBM binding z-score [2]	PBM binding z-score [3]	PBM binding z-score [4]	PBM binding z-score [5]	PBM binding z-score [6]	PBM binding z-score [7]	PBM binding z-score [8]	PBM binding z-score [9]	PBM binding z-score [10]
CCTGCTAGGTCATGGGCAGCTAATCTACAGTATG	4.17	3.73	0.149	-0.33	1.36	1.1	-0.682	2.68	0.607	3.83
CGTCCAATGTCAGCAGGTCAGTGAAAGCGACGTG	0.4	0.811	-0.067	-0.189	1.33	0.416	-0.258	1.17	0.0652	2.6
CCTGCTAGGTCAATGGTAAGCTAAAGCAGCTCGC	4.33	3.43	-1.49	-0.489	1.05	0.564	-0.596	1.5	-0.463	3.79
TCTATTAGTTGTAGGGCAACCGACGAGTCCGTTT	3.04	2.66	0.777	1.16	0.517	0.457	0.613	0.212	0.401	0.601
CCGACTGGGGCAAAGGTTACCATTCTCAGTACGA	4.87	5.9	0.712	0.351	3.82	2.41	-0.502	3.87	-0.539	2.39
TAGCCTAGGTCATTAAGGGGCCAGTATAGAAAGC	1.56	2.58	0.422	0.198	0.937	1.36	-0.202	2.18	0.00876	3.64
ACAATGAGGTTACCAAAGATCAGGGAAACGCTTG	2.64	2.42	0.961	1.48	0.966	1.52	0.0541	2.2	0.0916	2.32
CCTACTGGGCCAAAAAGGGCATTGATGCCGATAA	3.27	2.46	-1.19	-0.893	0.55	-0.0509	-0.102	-0.0363	-0.572	1.49
TCTACTAGGTCAGTTGGTCAGCTAACGAGCTGCC	6.44	6.43	1.78	0.835	1.78	0.537	-0.418	0.904	0.501	3.46
TCATATAGGTAAACAGGTGAACGTCCGTAAGTTA	5.34	5.19	1.47	1	1.69	1.09	0.569	1.4	1.29	0.977
CCTGACGGGTCAAGGTTATAGCACGGGTGGTACG	0.0106	1.52	-0.561	-0.647	1.94	2.74	0.233	3.65	0.717	3.78
CCTACTGGGGCAAAGGTTACCATACTCAGTACGA	5.92	7.16	3.64	1.43	4.58	2.6	-0.144	4.19	-0.0268	2.6
CCTACTCGGCCAAGGTCATTGATCAGTCAAAGCA	1.8	1.68	-0.0349	-0.365	2.76	3.75	2.34	3.59	1.82	3.52
ATCGAAAGGTGGTGAGGTGAGTATACAGAAAGGC	-0.246	0.807	0.968	1.51	0.911	0.257	0.574	0.614	0.646	0.849
CGAACGAGGGCATGAGTTGATAGCGAATGCCGAT	3.22	2.24	-0.216	-0.415	0.483	0.461	-0.235	0.351	-0.349	1.97
CCTACTGGGCCATCAGGGCATTGATATCAACGTT	3.95	3.99	0.633	0.588	-0.00622	-0.679	-0.548	-0.889	-0.828	0.358
ATACCAAGGTGATCGTGAGGTCCTTGATACTAAC	0.257	0.989	0.0116	-0.0653	-0.043	0.241	0.00841	0.662	0.0164	0.729
TCTTGTACATCAACAGGAGGTTAAGAAAGATCGA	1.52	0.927	1.32	1.51	-0.544	0.873	0.161	1.09	0.409	0.66
ATCTCTAAGTAACCAAGTTCAGTGAATGCCGAAC	-0.304	0.256	0.36	0.891	0.71	1.3	1.61	0.788	0.561	1.16
CCTACTGGGCCAAGAAAGGTCATTGATTCAGTGA	3.49	3.92	-0.232	0.143	2.98	5.1	1.18	5.31	1.75	3.89
GCAGTCAGGTGAAACGCAGGTAACTCAGGGTGGC	1.84	0.996	-0.763	-0.908	-0.83	-0.443	-0.701	0.159	-1.13	1.03
TCTGCTAGGTCAACGATGGTCGGCTAATCTGCTA	4.31	4.05	0.027	-0.0502	0.168	1.22	-0.84	2.02	-1.21	3.97
CAAACTAGGTCAAGAGTTCAAAGTCCGCTTCCCG	8.53	8.57	5.05	5.84	7.86	6.27	10.5	6.61	2.65	4.74
AGAATGAGGTTATTAAGTTCAGGGAATTGCGGTC	2.87	2.49	1.24	0.465	1.36	5.65	13.8	2.88	0.854	2.35
ATCTATAGGTAAAAGTTCAGTGAATCCCGAGGAT	1.4	3.05	1.78	1.92	1.04	2.17	1.35	1.84	1.06	2.29

Sequence	PBM binding z-score [1]	PBM binding z-score [2]	PBM binding z-score [3]	PBM binding z-score [4]	PBM binding z-score [5]	PBM binding z-score [6]	PBM binding z-score [7]	PBM binding z-score [8]	PBM binding z-score [9]	PBM binding z-score [10]
TAGCCTAGGTCATGCGGGCCAGAATAGTGTCGGC	1.69	2.9	-0.0114	-0.646	0.886	1.66	-0.503	2.58	-0.8	3.83
ATCTCTAGGTCACCAAGTTCAGTGAATGCCGAAC	7.23	7.06	2.4	2.04	3.74	5.68	11.1	3.92	2.64	4.82
GCAGACAGTTGAAACGCAGGTAACTCAGGGTGGC	-0.661	-0.74	-1.02	-0.586	-0.714	-0.372	-0.779	0.0801	-0.512	-0.0972
CCTTACTGGTCACGAGGTTATAGCACGACGAGCG	1.37	2.01	1.13	0.311	1.78	1.55	0.447	2.19	1.15	2.46
CAAACTAGGTCACTGAGGTCAAAGTCCGTGCGTA	8.41	8.65	1.56	0.597	4.26	6.53	12.1	6.4	0.887	4.89
ATCTCTAGGTAAAAGTTCAGTGATTCCCGAGGAT	2.14	3.78	1.64	0.678	1.31	1.97	1.49	1.61	0.97	2.32
TAGCCTAGGTAAGATCGGGCCAGTATACGCTATA	-0.504	-0.0138	-2.06	-1.02	-0.948	-0.638	-0.73	-0.261	-1.46	-1.22
CAAACTAGGTCACGTAAGGTCAAAGTCGAATGAC	8.55	9.19	2.78	1.76	2.46	6.83	2.57	6.43	1.84	5.38
TTAATGAGGTTATAAGATCAGGGAACGTTGCAAA	2.84	2.61	1.48	1.53	0.917	1.11	0.494	1.66	1.23	1.27
TGTCAAAGTTCAAGGGTAACGTAAGTATCCACAC	-0.0175	4.63	1.78	1.04	2.41	4.83	2.3	4.95	0.926	5.05
AGAACGAGGCCACGCTGAGTTGATAGCAGAGTAG	3.08	2.31	0.24	0.0825	-0.457	-0.0371	-0.451	-0.283	-0.379	1.17
CCAGACAGGTGAGATGGTAACTCAGCCTCGATTA	0.95	0.00345	-0.391	-0.721	0.16	-0.343	0.189	-0.347	0.738	0.229
CCGACTGGGGCAAGGTTACCATGACGCACAGCCA	2.69	3.49	-0.7	-0.368	0.811	0.221	-0.439	0.851	-0.183	1.62
CAAACTAGATCAAGAGGTCAAAGTCCGCTTCCCG	2.78	3.67	0.521	0.139	2.25	5.07	1.99	5.22	1.44	4.06
GCAGACTGGTGAAACGCAGGTAACTCAGGGTGGC	-0.965	-0.728	-0.431	-1.07	-1.3	-0.855	-0.855	-0.718	-1.39	-0.689
CGGACGAGGGCATGAGTTGATAGCAAATGCCGAT	1.74	0.979	-0.792	-1.58	-0.164	0.528	0.00329	0.284	0.0592	2.03
CCTGCTGGGCCAAAAAGGTCATTGATGCCGATAA	0.633	1.32	-0.602	-0.914	3.24	4.99	3.34	5.41	0.138	3.89
ACTAGTTGGTCAGCTGAGGACACACACAATTCGG	0.766	1	0.592	0.377	0.0418	1.38	0.241	1.05	0.18	1.52
ACTATTAGTTGAGACGAGGGCAACCGTTAGGTTG	0.0606	0.467	0.0213	0.173	0.552	1.36	0.226	0.588	-0.132	1.1
AGACCGAGGGCACGCTGAGTTGATAGCAGAGTAG	1.14	1.33	-0.432	-1.3	0.2	1.52	-0.245	0.998	-0.487	2.61
TCTTGTAGATCAACAGAAGGTTAAGAAAGATCGA	2.05	0.787	0.882	0.062	-0.0281	0.812	0.0567	0.954	-0.338	0.701
ATCTCTAGGTAAAAGTTCCGTGAATCCCGAGGAT	2.32	1.72	0.769	1.67	0.967	-0.0655	0.269	0.0824	0.505	0.237
CGTCCAAGGTCAGCAGGTCAGTAAAAGCGACGTG	2.72	3.62	0.159	-0.726	3.33	3.43	0.607	4.46	0.549	5.51
AGAATGAGGTTAAGATCATGGAAACAGAATACAT	2.36	2.7	1.78	1.04	0.572	1.24	0.274	1.79	0.586	1.68
